# Screening results as filed in PubChem BioAssay.
# Shown are actives, neighbours in structure and some others; about 2.4% of the full set was active somewhere.
# Pol iota inh – DNA polymerase iota (human) inhibition; Q9UNA4; hit rate 1% among 390,000; Pol iota fluorescent replication assay, 10 min; AID 588590; Potency, µM (highest dose often 115 µM), actives largely listed as inhibitors
#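 Pol iota at 10 nM preincubated 15 min with compounds at room temperature; reaction started with fluorescent substrate, 50 nM final. Fluorescence read kinetically at 0 and 10 min; buffer-only wells as negative control.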
# Pol eta inh – blocks human DNA polymerase eta activity; recombinant Pol eta, fluorescent DNA replication assay; hit rate 1.2% among 390,000; Q9Y253; Potency, µM (highest dose often 114 µM), actives largely listed as inhibitors
#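 Fluorescent replication assay: 50 nM final substrate added after a 15 min room-temperature compound preincubation with 10 nM enzyme. Signal taken at 0 min and again at 10 min.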
# POLK inh – DNA polymerase kappa (human) inhibition | Q9UBT6 | purified Pol kappa, fluorescent DNA synthesis assay, 10 min | Potency, µM (titrated, usually from 107 µM), most hits filed as inhibitors | hit rate 0.53% among 400,000
#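 50 nM final substrate added after 15 min RT preincubation of 10 nM Pol kappa with compound; fluorescence read at 0 and 10 min.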
# POLB inh – inhibitors of human DNA polymerase beta; P06746; Pol beta primer extension/strand displacement, fluorescence kinetic; Potency, µM (series often up to 114 µM), hits mostly inhibitors; hit rate 1.3% among 340,000; AID 485314
#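 Kinetic readout of DNA synthesis with strand displacement by Pol beta. Compound and 10 nM enzyme sit 15 min at room temperature; 50 nM substrate starts the reaction, read immediately and at 10 min.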
# APE1 inh – APE1 (human) endonuclease inhibition. recombinant APE1, TAMRA/BHQ-2 abasic DNA cleavage fluorescence. Potency, µM (titrated, usually from 65.8 µM), actives largely listed as inhibitors. hit rate 0.35% among 350,000. AID 2517; further: nearly all actives have a fitted effect of over 55% in size
# Target sequence (P27695 whole entry, looked up): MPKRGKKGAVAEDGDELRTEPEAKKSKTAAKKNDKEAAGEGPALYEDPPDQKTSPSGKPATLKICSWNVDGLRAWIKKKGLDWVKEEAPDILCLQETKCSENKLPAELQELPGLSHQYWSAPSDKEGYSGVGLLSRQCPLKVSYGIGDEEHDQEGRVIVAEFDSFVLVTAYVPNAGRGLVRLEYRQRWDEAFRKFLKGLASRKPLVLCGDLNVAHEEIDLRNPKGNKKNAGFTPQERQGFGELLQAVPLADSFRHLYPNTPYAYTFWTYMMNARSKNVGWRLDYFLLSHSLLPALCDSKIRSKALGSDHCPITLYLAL
#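 Step 1: APE1 (0.75 nM) with compound, 15 min RT. Step 2: add 50 nM fluorophore/quencher THF duplex. Step 3: three fluorescence reads 60 s apart (525/598 nm); read 3 minus read 1 = reaction progress.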
# GLS inhibitor – glutaminase GLS (human) inhibition | O94925 | GLS enzymatic activity, qHTS titration | Potency, µM (doses to about 45.5 µM), hits mostly inhibitors | hit rate 0.21% among 410,000 | AID 624170
#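 Compounds were pin-transferred onto hKGA, after which L-glutamine (1 mM solution) and a detection mix of glutamate oxidase, HRP and Amplex Red were added. Initial and 30 min RT fluorescence reads were collected.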
# Hits are given with their value; 0 = inactive; ? = inconclusive; - = no result shown; [ ] = remark or other dose. The call rests on the fitted dose curve; in most records, active means well fitted curve in the direction sought with a large enough effect; inconclusive means small, poorly fitted or top-dose-only effect, or another doubt; inactive means no such curve, though single readings can be large; an effect the other way counts as inactive or inconclusive.
SMILES,Pol iota inh,Pol eta inh,POLK inh,POLB inh,APE1 inh,GLS inhibitor
CC1(CC(=O)N/N=C/c2cc(Br)c(O)cc2O)OCCO1,0,0,0,0,0,10µM
COc1ccccc1N(CC(=O)NCc1ccco1)S(C)(=O)=O,0,0,0,?,0,0
O=C(Nc1ccc(-c2nc3ncccc3o2)cc1)c1ccc(Br)o1,0,?,0,0,0,0
COc1cc2c(NC3CCN(C)CC3)nc(N3CCCCC3)nc2cc1OCCOCCN(C)C,50.1µM,-,0,-,-,-
CCc1ccc(NCc2cc3cc4c(cc3n(CC(=O)Nc3cccc(OC)c3)c2=O)OCO4)cc1,0,0,0,0,-,10µM
CC(=O)c1c(C)[nH]c(C(=O)COC(=O)C2(C)CC2(Cl)Cl)c1C (stereo unspecified),0,0,0,-,0,0
Cc1cc(NC(=O)CSCc2nc(-c3cccc(F)c3)oc2C)no1,0,0,0,0,0,0
O=C(N/N=C/c1cccc(O)c1)NC1CCCCC1,0,0,0,0,0,0
Cc1ccc(NC(=O)c2ccc(Nc3c([N+](=O)[O-])cc([N+](=O)[O-])cc3[N+](=O)[O-])cc2)cc1,20µM,?,0,?,0,0
Cc1ccccc1NC(=O)CCS(=O)(=O)c1ccc(Br)s1,?,?,?,35.5µM,0,0
O=Cc1ccc(O)cc1O,0,0,0,0,0,0
CC(C)n1cc(/C=N/NC(=O)COc2cccc3cccnc23)c2ccccc21,7.94µM,?,0,?,0,0
COCCn1c(=O)[nH]c2cc(C(=O)N3CCN(c4cccc(Cl)c4)CC3)ccc2c1=O,0,0,0,0,0,0
O=C(CN(Cc1ccco1)Cc1ccco1)Nc1cc(S(=O)(=O)N2CCCCC2)ccc1Cl,0,0,0,-,0,0
CC1(C(=O)O)CC(C)(C(=O)O)CC(C)(C(=O)O)C1 (stereo unspecified),0,0,0,0,0,0
CSCCC(C(=O)OCC(=O)c1ccc(C)c(C)c1)N1C(=O)c2ccccc2C1=O (stereo unspecified),0,0,0,0,0,0
N#Cc1c(-c2ccccc2)nc(SCC(=O)NC2CCCCC2)[nH]c1=O,0,0,0,0,0,0
O=C(Nc1ccc(-c2nc3ccccc3o2)cc1)c1cc(-n2cnnc2)ccc1Cl,0,0,0,0,0,0
COc1cccc(/C=C2/NC(=O)N(CC(=O)Nc3ccc(C)cc3)C2=O)c1OCc1cccc(C(=O)O)c1,?,?,79.4µM,50.1µM,?,?
COc1ccc(C(=O)Nc2ccc(OC)c([N+](=O)[O-])c2)cc1Br,0,?,0,20µM,?,0
COCC(C)n1c(C)cc(C(=O)CSc2nnc(-c3ccco3)o2)c1C (stereo unspecified),0,0,0,-,0,0
CCCCCC(=O)Nc1cc(S(=O)(=O)N2CCCCC2)ccc1N1CCCCC1,0,0,0,-,-,0
N=C(N)c1ccc(N=Nc2c(O)ccc3c2[nH]c2ccccc23)cc1,0,39.8µM,79.4µM,-,-,0
CCCN(CCC)C(=O)Cn1c(=O)n(-c2cccc(C)c2)c(=O)c2c1c1cc(OC)ccc1n2C,0,0,0,0,-,0
O=C(COC(=O)c1ccccn1)NCc1cccs1,0,0,0,-,0,0
SMILES,Pol iota inh,Pol eta inh,POLK inh,POLB inh,APE1 inh,GLS inhibitor
COC(=O)c1[nH]c2ccccc2c1NC(=O)CCN1CCN(C2CCCCC2)CC1,-,-,-,0,0,-
CCOC(=O)c1c(C)sc(-c2c(-c3cc(C)ccc3C)[nH]c3c2c(=O)n(C)c(=O)n3C)c1O,?,?,0,5.6µM,-,0
CC(=O)CS(=O)(=O)c1ccc(Oc2ccc(S(=O)(=O)CC(C)=O)cc2)cc1,?,?,?,31.6µM,0,0
COC(=O)CCC(=O)OC1(C)C(=O)C=C2C=C(C3CC3)N(Cc3ccc4c(c3)OCO4)C=C2C1=O (stereo unspecified),?,0,0,0,0[12.4 µM],0
O=C(Nc1ccc(Cl)c([N+](=O)[O-])c1)c1cnccn1,?,22µM,?,40µM,0,0
COc1cc2c(NC3CCN(C)CC3)nc(N3CCCCC3)nc2cc1OCCCN(C)C,39.8µM,-,?,-,-,-
OCC1O[C@H]([S-])[C@H](O)[C@@H](O)[C@@H]1O.[Au+] (stereo partly specified),-,-,5.3µM,-,-,-
O=C(O)C1C2C=CC(O2)C1C(=O)NCCC1=CCCCC1 (stereo unspecified),?,50.1µM,0,?,0,?
CC1=C(C(=O)c2ccccc2)C(c2cn(-c3ccccc3)nc2-c2ccc(Cl)cc2)NC(=S)N1 (stereo unspecified),?,0,0,0,0,0
Cc1sc2nc(CN3CCCC3)nc(NCc3ccncc3)c2c1C,0,0,0,0,0,0
COc1ccc(/C=N/Nc2cc(C)nc3ccccc23)cc1,?,?,0,79µM,0,0
COc1ccc(/C=C/C(=O)C2C(=O)C=C(C)OC2=O)cc1O (stereo unspecified),?,0,0,0,0,7.08µM
CCCCNC(=O)COC(=O)c1c2c(nc3ccccc13)/C(=C/c1cccs1)CC2,0,?,0,25.1µM,0,0
CC(C)CCn1c(SCC(=O)N2CC(=O)Nc3ccccc32)nc2scc(-c3cccs3)c2c1=O,?,?,?,22µM,0,0
COc1ccc(C(=O)NCC(=O)OCC(=O)c2ccccc2Br)cc1OC,-,0,-,-,-,0
Cc1ccc2ccc3cc(C(=O)N4CCN(c5ccccc5F)CC4)nc3c2[nH]1,0,?,0,0,-,0
O=[N+]([O-])c1cc(Cl)ccc1N1CCN(c2ccccc2O)CC1,0,0,0,0,0,15.8µM
Nc1cc2c(cc1[N+](=O)[O-])OCCO2,0,0,0,0,0,0
Cn1c(=O)n(-c2ccc3c(c2)OCO3)c2nc(-c3ccccc3)nc(C(N)=O)c21,0,?,0,6.31µM,-,0
C/C=C(\C)C(=O)Nc1cccc(C2=NOC3(C2)C[C@@H](C(N)=O)N(C(=O)c2ccccc2C(=O)c2ccccc2)C3)c1 (stereo partly specified),0,0,0,0,0,0
COc1ccc2cc(OCC(=O)NNC(=O)Nc3ccc(F)cc3)ccc2c1,?,0,0,0,0,0
